According to PubChem BioAssay (EPA / NIEHS):
Several values for one entry are separate records, joined by “and”; a condition that tells them apart may be missing. Equal values may be shown once. Inconclusive results are not listed. Some compounds were tested as several samples or in several runs, with calls that do not always agree. Activity calls are given as the source filed them. The calls were made as follows: active = hit-call score of the fitted dose curve at least 0.9, where 1 is the maximum; inconclusive = response in the unintended direction; inactive = score below 0.9.

Molecular target: Retinoic acid receptor RXR-alpha (Homo sapiens) (UniProt P19793)
Experiment: OT_NURR1_NURR1RXRa_1440: Odyssey Thera (OT) 24-hour HEK293T Protein Complementation Assay for Nurr1/retinoid X receptor (RXR) (AID 2283386)
Description: OT_NURR1_NURR1RXRa_1440 is a cell-based assay that uses HEK293T, a human kidney cell line, with measurements taken at 24 hours after chemical dosing in a 384-well plate.OT_NURR1_NURR1RXRa_1440 is one of one assay component(s) measured or calculated from the OT_NURR1_NURR1RXRa_1440 assay. It is designed to make measurements of protein fragment complementation, a form of binding reporter, as detected with fluorescence intensity signals by Protein-fragment Complementation technology.Data from the assay component OT_NURR1_NURR1RXRa_1440 was analyzed into 1 assay endpoint. This assay endpoint, OT_NURR1_NURR1RXRa_1440, was analyzed in the positive analysis fitting direction relative to DMSO as the negative control and baseline of activity. Using a type of binding reporter, measures of receptor for gain-of-signal activity can be used to understand the binding at the pathway-level as they relate to the gene RXRA. Furthermore, this assay endpoint can be referred to as a primary readout, because the performed assay has only produced 1 assay endpoint. To generalize the intended target to other relatable targets, this assay endpoint is annotated to the nuclear receptor intended target family, where the subfamily is non-steroidal.
Protein-fragment complementation assay, or PCA, is a method for the identification and quantification of protein-protein interactions. In the PCA, the proteins of interest ("bait" and "prey") are each covalently linked to fragments of a third protein (e.g. DHFR, which acts as a "reporter"). Interaction between the bait and the prey proteins brings the fragments of the reporter protein in close proximity to allow them to form a functional reporter protein whose activity can be measured.

Chain of Retinoic acid receptor RXR-alpha (Homo sapiens) (P19793 whole entry, looked up): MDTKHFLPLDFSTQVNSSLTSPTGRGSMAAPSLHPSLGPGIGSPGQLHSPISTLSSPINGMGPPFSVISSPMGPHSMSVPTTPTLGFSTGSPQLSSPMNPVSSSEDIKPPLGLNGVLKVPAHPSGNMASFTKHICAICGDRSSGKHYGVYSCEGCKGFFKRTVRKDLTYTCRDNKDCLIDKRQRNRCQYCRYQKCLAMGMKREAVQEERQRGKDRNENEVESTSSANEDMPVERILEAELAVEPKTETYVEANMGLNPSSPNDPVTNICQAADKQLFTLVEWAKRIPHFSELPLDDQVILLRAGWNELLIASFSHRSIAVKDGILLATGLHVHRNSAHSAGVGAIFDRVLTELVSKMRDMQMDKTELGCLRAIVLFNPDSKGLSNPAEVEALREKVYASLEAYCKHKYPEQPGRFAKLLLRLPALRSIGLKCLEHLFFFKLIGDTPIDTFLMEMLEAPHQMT

Row | Compound | outcome | AC50
1 | CCCCCC(C)OC(=O)COc1ccc(Cl)c2cccnc12 (stereo not given) | inactive | –
2 | O=C(CCCN1CCC(O)(c2ccc(Cl)cc2)CC1)c1ccc(F)cc1 | inactive | 80.3 µM (active)
3 | O=C1NS(=O)(=O)c2ccccc21 | inactive | –
4 | C[C@]12CC[C@@H]3c4ccc(O)cc4CC[C@H]3[C@@H]1C[C@@H](O)[C@@H]2O | inactive | –
5 | NCc1cccc(CN)c1 | inactive | –
6 | COc1cc([N+](=O)[O-])ccc1N | inactive | –
7 | CN(C)CCOC(c1ccccc1)c1ccccc1 | inactive | 6.73 µM (active)
8 | NCCN | inactive | –
9 | NS(=O)(=O)O | inactive | –
10 | CCCCc1oc2ccccc2c1C(=O)c1cc(I)c(OCCN(CC)CC)c(I)c1 | – | 8.94 µM (active) and 8.82 µM (active)
11 | O=S(=O)(O)c1ccccc1 | inactive | –
12 | Cc1cc(C(C)(C)C)c(O)c(C(C)(C)C)c1 | – | 77.3 µM (active)
13 | CC(=O)Nc1ccc(O)cc1 | inactive | –
14 | CCCCCCC(C)(C)C(=O)O | inactive | –
15 | O=C(c1ccccc1)c1ccccc1 | inactive | –
16 | CCCCCCCCCCCC(=O)O | inactive | –
17 | O=C(O)c1cccc(C(=O)O)n1 | inactive | –
18 | CN(Cc1cnc2nc(N)nc(N)c2n1)c1ccc(C(=O)N[C@@H](CCC(=O)O)C(=O)O)cc1 | inactive | –
19 | CCCCC=O | inactive | –
20 | CCCCCCc1ccc(N)cc1 | inactive | –
21 | Cc1ccc(S(=O)(=O)O)cc1 | inactive | –
22 | CCCCCCCCCCCC | inactive | –
23 | c1cnc2c(c1)ccc1cccnc12 | – | 0.727 µM (active)
24 | CCCCC(CC)C(=O)O (stereo not given) | inactive | –
25 | CC(C)[C@@H]1CC[C@@H](C)C[C@H]1O | inactive | –
26 | CCCCCCCCCCCCCCC | inactive | –
27 | CC(O)COc1ccccc1 (stereo not given) | inactive | –
28 | CCC(C)c1ccccc1O (stereo not given) | inactive | –
